Molecular target: T1, GST-Co-NF-kB (Capsaspora owczarzaki, UniProt F1ARL5 200-546)
T1 sequence: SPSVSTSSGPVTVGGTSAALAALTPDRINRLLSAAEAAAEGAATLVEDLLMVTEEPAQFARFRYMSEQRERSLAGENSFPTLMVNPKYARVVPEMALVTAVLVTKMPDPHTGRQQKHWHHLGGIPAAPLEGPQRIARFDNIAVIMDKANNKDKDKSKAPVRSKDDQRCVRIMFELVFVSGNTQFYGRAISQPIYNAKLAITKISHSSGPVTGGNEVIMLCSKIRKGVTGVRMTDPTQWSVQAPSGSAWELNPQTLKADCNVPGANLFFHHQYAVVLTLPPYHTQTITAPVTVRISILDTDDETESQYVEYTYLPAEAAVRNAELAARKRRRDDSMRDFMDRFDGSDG
Assay: protein-binding microarray (PBM); PBM: ~300 nM protein, 6 mM HEPES pH 7.8, 80 mM KCl, 0.5 mM EDTA, 0.5 mM EGTA, 6% glycerol, 35 ng/ul poly-dIdC, 1% milk, 1 h, room temperature; Ap Aiptasia and Nv Nematostella (sea anemones) / Co Capsaspora / Aq Amphimedon (sponge) / Dm Drosophila / Hu human; RHD is the Rel homology domain; high values mean tight binding
Conditions: dsDNA, one strand shown

Sequence | binding signal [z-score]
CCGATTAACATCAGCCCCCCGTCTGATGTTAATCGGGTCTTGATTCGCTTGACGCTGCTG | 3
CCGATTAACATCAAACAGGGAAATGATGTTAATCGGGTCTTGATTCGCTTGACGCTGCTG | 2.47
CCGATTAACATCAGGGAATTAGATGATGTTAATCGGGTCTTGATTCGCTTGACGCTGCTG | 2.41
CCGATTAACATCAAGCCCCCCCATGATGTTAATCGGGTCTTGATTCGCTTGACGCTGCTG | 3.51
CCGATTAACATCAACTTTCCCAGTGATGTTAATCGGGTCTTGATTCGCTTGACGCTGCTG | 3.84
CCGATTAACATCAGAGTTTCCCATGATGTTAATCGGGTCTTGATTCGCTTGACGCTGCTG | 3.76
CCGATTAACATCAGTATTCCCCATGATGTTAATCGGGTCTTGATTCGCTTGACGCTGCTG | 7.15
CCGATTAACATCAACGGGAACTCTGATGTTAATCGGGTCTTGATTCGCTTGACGCTGCTG | 1.78
CCGATTAACATCACCATTTTCCCTGATGTTAATCGGGTCTTGATTCGCTTGACGCTGCTG | 3.65
CCGATTAACATCACATACCCCCCTGATGTTAATCGGGTCTTGATTCGCTTGACGCTGCTG | 3.97
CCGATTAACATCACCGTTTTCCCTGATGTTAATCGGGTCTTGATTCGCTTGACGCTGCTG | 4.03
CCGATTAACATCACCGCTTCCCTTGATGTTAATCGGGTCTTGATTCGCTTGACGCTGCTG | 1.46
CCGATTAACATCATGGGGACGACTGATGTTAATCGGGTCTTGATTCGCTTGACGCTGCTG | 2.39
CCGATTAACATCAGGGGAGTGTATGATGTTAATCGGGTCTTGATTCGCTTGACGCTGCTG | 3.2
CCGATTAACATCAAACTTTTCCCTGATGTTAATCGGGTCTTGATTCGCTTGACGCTGCTG | 4.78
CCGATTAACATCAGGGAAAAACCTGATGTTAATCGGGTCTTGATTCGCTTGACGCTGCTG | 3.82

Sequence | binding signal [z-score]
CCGATTAACATCACGAAATTCCCTGATGTTAATCGGGTCTTGATTCGCTTGACGCTGCTG | 4.17
CCGATTAACATCATGGTGGGAAATGATGTTAATCGGGTCTTGATTCGCTTGACGCTGCTG | 2.94
CCGATTAACATCAGGGGAAGAAATGATGTTAATCGGGTCTTGATTCGCTTGACGCTGCTG | 8.71
CCGATTAACATCAGACATTCCCATGATGTTAATCGGGTCTTGATTCGCTTGACGCTGCTG | 1.37
CCGATTAACATCAAAAATTCCCATGATGTTAATCGGGTCTTGATTCGCTTGACGCTGCTG | 5.2
CCGATTAACATCAGGGAATCAGATGATGTTAATCGGGTCTTGATTCGCTTGACGCTGCTG | 1.68
CCGATTAACATCAATTTTTTCCCTGATGTTAATCGGGTCTTGATTCGCTTGACGCTGCTG | 6.48
CCGATTAACATCACCCCCACCCCTGATGTTAATCGGGTCTTGATTCGCTTGACGCTGCTG | 4.43
CCGATTAACATCAAATAATTCCCTGATGTTAATCGGGTCTTGATTCGCTTGACGCTGCTG | 5.48
CCGATTAACATCAGGGAAAAGAATGATGTTAATCGGGTCTTGATTCGCTTGACGCTGCTG | 2.97
CCGATTAACATCAGGGAATACACTGATGTTAATCGGGTCTTGATTCGCTTGACGCTGCTG | 2.5
CCGATTAACATCATGGGAAGGTTTGATGTTAATCGGGTCTTGATTCGCTTGACGCTGCTG | 2.28
CCGATTAACATCACCTATTCCCCTGATGTTAATCGGGTCTTGATTCGCTTGACGCTGCTG | 5.72
CCGATTAACATCAACTCGGGAAATGATGTTAATCGGGTCTTGATTCGCTTGACGCTGCTG | 3.32
CCGATTAACATCAACCAATCCCCTGATGTTAATCGGGTCTTGATTCGCTTGACGCTGCTG | 2.16
CCGATTAACATCAAAGATTTCCCTGATGTTAATCGGGTCTTGATTCGCTTGACGCTGCTG | 4.84

Reference: paper PMC5700166
